The source made the active and inactive calls. Unless noted, how the calls were made is not given here.

A short description of assay [1]: compounds binding Alexa647 anti-His antibody – biochemical, small-molecule microarray, 635 nm fluorescence, artefact control for SMM control protein annotation, primary screen (AID 1128).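 Further: score merges feature fluorescence with signal-to-noise for each printed compound spot.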 As to conditions: higher = more signal.
Assay [2] has as its system Human papillomavirus type 1a E7 protein (residues 1-88). Description: HPV1a E7 small-molecule binders, primary screen, biochemical, small-molecule microarray, residues 1-88, 635 nm (AID 1129). As to conditions: small-molecule microarray binding, fluorescence 635 nm; higher = more signal.
The target of assay [3] is Focal adhesion kinase 1 (Homo sapiens) (UniProt Q05397). Description: PTK2 protein binding on printed compound slides – biochemical, small-molecule microarray, 635/667 nm fluorescence, BSA, DTT, primary screen (AID 1130).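 Further: composite of spot emission at 667 nm and signal to noise over triplicate slides.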 The following applies: 635 nm fluorescence, higher = more signal.
Assay [4] has as its system Fibrinogen (Alexa647-labelled). Description: Alexa647-fibrinogen binding to printed small molecules – biochemical, small-molecule microarray, 635/667 nm fluorescence, artefact control for SMM control-protein annotation, profiling panel (AID 1131).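 Further: z-score merges 667 nm fluorescence with per-spot signal-to-noise over triplicate slides.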 As to conditions: fibrinogen-A647 binding fluorescence, higher = more signal.
For assay [5], the target named is Follistatin (Homo sapiens) (UniProt P19883). Description: FST protein binding to printed compounds – biochemical, small-molecule microarray, 635/667 nm fluorescence, primary screen (AID 1132). As to conditions: 635 nm fluorescence, higher = more signal.
The target of assay [6] is Fibroblast growth factor 2 (Homo sapiens) (UniProt P09038). Put plainly: basic fibroblast growth factor binding to printed compounds – biochemical, small-molecule microarray, 635/667 nm fluorescence, primary screen (AID 1133). As to conditions: FGF2, fluorescence 635/667, higher = more signal.
Assay [7] can be described thus: JC-1 mitochondrial potential readout, lung cancer cells – cell-based, A549, JC-1 fluorescence, basal, 24 h, 100 nL, profiling panel (AID 1138).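 Further: A549 lung adenocarcinoma cells under basal conditions with no added stimulus; test concentration not given here.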 The following applies: higher = more signal.
The test system of the next assay is Lefty1. Put plainly: Lefty1 protein binding to printed compounds – biochemical, small-molecule microarray, 635/667 nm fluorescence, primary screen (AID 1139). As to conditions: fluorescence 635/667, higher = more signal.
Assay [8] concerns wheat germ agglutinin (Triticum aestivum), Alexa647-labelled. Put plainly: Alexa647-WGA lectin binding to printed small molecules – biochemical, small-molecule microarray, 635/667 nm fluorescence, artefact control for SMM control-protein annotation, profiling panel (AID 1140).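 Further: score merges 667 nm feature emission with signal to noise over triplicate slides.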 The following applies: WGA-A647 binding, 635 nm fluorescence, higher = more signal.
For assay [9], the target named is Luciferin 4-monooxygenase (Photinus pyralis) (UniProt P08659). Description: inhibition of purified Photinus pyralis luciferase – biochemical, luminescence, purified enzyme, 2006 set, primary screen (AID 1141).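 Further: cell-free assay with purified firefly luciferase at 100 ng per well in PBS; test concentration not given here.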 The following applies: purified firefly luciferase, SteadyGlo luminescence, 30 min; higher = more signal, called active from +8 up or from −8 down.
For assay [10], the system named is Wnt5a (protein binding on small-molecule microarray). Description: small molecules binding Wnt5a protein – biophysical, small-molecule microarray, 635/667 nm fluorescence, primary screen (AID 1142).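 Further: fluorescence read at 667 nm with signal to noise per printed feature.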 As to conditions: 635 nm fluorescence, higher = more signal.
Assay [11] is described as follows: ATP-based viability of Huh7 replicon cells – cell-based, CellTiter-Glo luminescence, basal, 48 h, cytotoxicity control for HCV replication inhibitor project, primary screen (AID 1143).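 Further: Huh7 hepatoma cells carrying a hepatitis C replication reporter with no stimulus; test concentration not given here.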 As to conditions: higher = more signal, called active from +8 up or from −8 down. A general note: Replicon systems follow genome replication, usually without infectious particles.
Assay [12] in a line: Pseudomonas biofilm growth suppression – PAO1 strain, BacTiter-Glo luminescence, LB-PBS, primary screen (AID 1144). As to conditions: P. aeruginosa PAO1 biofilm, 12 h, higher = more signal.
Assay [13] in a line: basal CRE-LacZ reporter activity in PC12 – cell-based, unstimulated, primary screen (AID 1145). The following applies: no forskolin, luminescence, 4.5 h, higher = more signal, called active from +8 up or from −8 down.
Assay [14] can be described thus: forskolin-driven CRE-LacZ activity in PC12 – cell-based, CRE-LacZ reporter, forskolin-stimulated, primary screen (AID 1146).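 Further: PC12 cells with 6xCRE LacZ reporter stimulated by forskolin 10 µM; beta-galactosidase reporter signal reflecting CREB driven transcription.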 As to conditions: luminescence, 4.5 h, higher = more signal, called active from +8 up or from −8 down.
Assay [15] addresses Streptavidin (Streptomyces avidinii) (UniProt P22629). Put plainly: compounds binding control protein streptavidin – biophysical, small-molecule microarray, 635/667 nm fluorescence, artefact control for SMM compound annotation, primary screen (AID 1147).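 Further: signal reflects streptavidin binding to arrayed compounds as a control protein.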 As to conditions: higher = more signal.
A short description of assay [16]: probe aInhba binding on compound microarray – biochemical, small-molecule microarray, 635/667 nm fluorescence, primary screen (AID 1148).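 Further: score merges 667nm spot fluorescence with signal-to-noise for antibody binding to printed compounds.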 The following applies: higher = more signal.
For assay [17], the target named is Torsin-1A (Homo sapiens) (UniProt O14656). Put plainly: TOR1A wild-type binding on microarray – cell lysate, small-molecule microarray, lysate, 635/667 nm, primary screen (AID 1149). The following applies: COS7 hTOR1A-WT lysate, 635 nm fluorescence, higher = more signal.
Assay [18] shares this target. Put plainly: torsin A mutant lysate binding on microarrays – cell lysate, small-molecule microarray, COS7 lysate, 635/667 nm fluorescence, primary screen (AID 1150).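 Further: score pools 667 nm emission and signal to noise measuring lysate protein binding.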 As to conditions: COS7 hTOR1A mutant lysate, 635 nm fluorescence, higher = more signal.
The subject of assay [19] is Sonic hedgehog protein (Shh). Description: Sonic hedgehog microarray binding compounds – biochemical, small-molecule microarray, 635/667 nm fluorescence, primary screen (AID 1151).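 Further: Shh protein binding to compounds spotted on small-molecule microarray slides; score combines spot fluorescence intensity with signal-to-noise across triplicate slides.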 The following applies: 635 nm fluorescence, higher = more signal.

Chain of Fibroblast growth factor 2 (Homo sapiens) (P09038 whole entry, looked up): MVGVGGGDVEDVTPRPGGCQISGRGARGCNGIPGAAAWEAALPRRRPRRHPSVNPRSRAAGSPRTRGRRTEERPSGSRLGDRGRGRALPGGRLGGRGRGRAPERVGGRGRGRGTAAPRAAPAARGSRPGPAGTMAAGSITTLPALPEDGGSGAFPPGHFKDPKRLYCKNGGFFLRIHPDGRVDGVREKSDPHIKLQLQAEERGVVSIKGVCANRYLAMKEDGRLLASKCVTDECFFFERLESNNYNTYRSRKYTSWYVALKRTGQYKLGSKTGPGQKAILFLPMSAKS
Chain of Torsin-1A (Homo sapiens) (O14656 whole entry, looked up): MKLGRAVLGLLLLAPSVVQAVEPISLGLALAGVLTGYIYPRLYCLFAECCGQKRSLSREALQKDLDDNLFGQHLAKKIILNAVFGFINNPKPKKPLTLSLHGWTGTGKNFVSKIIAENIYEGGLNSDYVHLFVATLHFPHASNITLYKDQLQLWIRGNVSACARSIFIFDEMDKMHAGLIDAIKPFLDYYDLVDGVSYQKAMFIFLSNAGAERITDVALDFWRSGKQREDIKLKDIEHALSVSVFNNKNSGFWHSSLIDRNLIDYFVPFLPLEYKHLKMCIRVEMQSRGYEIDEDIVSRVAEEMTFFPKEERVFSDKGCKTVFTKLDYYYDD
Chain of Luciferin 4-monooxygenase (Photinus pyralis) (P08659 whole entry, looked up): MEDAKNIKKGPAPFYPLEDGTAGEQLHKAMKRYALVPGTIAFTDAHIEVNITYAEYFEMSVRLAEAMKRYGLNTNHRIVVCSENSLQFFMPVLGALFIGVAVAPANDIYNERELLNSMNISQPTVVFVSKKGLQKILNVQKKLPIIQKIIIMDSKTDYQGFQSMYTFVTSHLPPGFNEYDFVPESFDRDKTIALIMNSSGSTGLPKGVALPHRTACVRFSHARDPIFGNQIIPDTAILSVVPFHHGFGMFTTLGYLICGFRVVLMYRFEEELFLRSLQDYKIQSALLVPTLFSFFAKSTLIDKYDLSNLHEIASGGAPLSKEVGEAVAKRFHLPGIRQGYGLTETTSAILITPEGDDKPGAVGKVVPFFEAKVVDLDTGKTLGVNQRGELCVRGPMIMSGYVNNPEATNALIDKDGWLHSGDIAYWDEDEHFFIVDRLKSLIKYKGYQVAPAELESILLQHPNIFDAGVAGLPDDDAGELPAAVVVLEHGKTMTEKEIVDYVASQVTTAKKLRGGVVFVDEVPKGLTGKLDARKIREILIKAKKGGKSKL
Chain of Focal adhesion kinase 1 (Homo sapiens) (Q05397 whole entry, looked up): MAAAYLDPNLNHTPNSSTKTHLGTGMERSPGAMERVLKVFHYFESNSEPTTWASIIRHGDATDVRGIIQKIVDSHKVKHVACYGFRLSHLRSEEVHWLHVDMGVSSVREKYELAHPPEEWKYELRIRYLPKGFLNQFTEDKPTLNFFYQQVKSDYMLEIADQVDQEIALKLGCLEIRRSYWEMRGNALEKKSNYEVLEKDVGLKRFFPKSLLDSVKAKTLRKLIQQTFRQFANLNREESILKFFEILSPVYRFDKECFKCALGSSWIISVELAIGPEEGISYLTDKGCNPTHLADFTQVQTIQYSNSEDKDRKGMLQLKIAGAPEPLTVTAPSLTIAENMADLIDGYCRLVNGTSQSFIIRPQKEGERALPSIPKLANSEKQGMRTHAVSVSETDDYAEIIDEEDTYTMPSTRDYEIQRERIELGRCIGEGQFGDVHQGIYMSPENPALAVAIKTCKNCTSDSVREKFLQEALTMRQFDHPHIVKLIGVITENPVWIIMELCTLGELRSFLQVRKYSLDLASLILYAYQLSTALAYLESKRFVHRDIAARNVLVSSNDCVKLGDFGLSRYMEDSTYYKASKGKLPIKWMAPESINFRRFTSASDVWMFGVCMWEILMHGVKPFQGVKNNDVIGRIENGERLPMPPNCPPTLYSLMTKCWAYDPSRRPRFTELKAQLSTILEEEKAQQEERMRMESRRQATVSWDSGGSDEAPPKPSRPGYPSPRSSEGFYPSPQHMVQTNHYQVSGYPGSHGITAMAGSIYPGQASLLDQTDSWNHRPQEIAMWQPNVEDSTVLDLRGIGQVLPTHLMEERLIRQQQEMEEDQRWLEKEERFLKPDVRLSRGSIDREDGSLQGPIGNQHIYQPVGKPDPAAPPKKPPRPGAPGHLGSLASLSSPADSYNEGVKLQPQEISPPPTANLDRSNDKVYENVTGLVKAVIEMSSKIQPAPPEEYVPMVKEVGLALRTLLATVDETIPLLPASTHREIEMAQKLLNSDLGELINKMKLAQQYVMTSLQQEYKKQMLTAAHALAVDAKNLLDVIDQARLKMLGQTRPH
Chain of Streptavidin (Streptomyces avidinii) (P22629 whole entry, looked up): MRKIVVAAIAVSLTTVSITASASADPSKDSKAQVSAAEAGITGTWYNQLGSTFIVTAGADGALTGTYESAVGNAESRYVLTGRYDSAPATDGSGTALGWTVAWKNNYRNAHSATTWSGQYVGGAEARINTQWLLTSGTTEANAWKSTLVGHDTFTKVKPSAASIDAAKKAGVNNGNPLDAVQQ
Chain of Follistatin (Homo sapiens) (P19883 whole entry, looked up): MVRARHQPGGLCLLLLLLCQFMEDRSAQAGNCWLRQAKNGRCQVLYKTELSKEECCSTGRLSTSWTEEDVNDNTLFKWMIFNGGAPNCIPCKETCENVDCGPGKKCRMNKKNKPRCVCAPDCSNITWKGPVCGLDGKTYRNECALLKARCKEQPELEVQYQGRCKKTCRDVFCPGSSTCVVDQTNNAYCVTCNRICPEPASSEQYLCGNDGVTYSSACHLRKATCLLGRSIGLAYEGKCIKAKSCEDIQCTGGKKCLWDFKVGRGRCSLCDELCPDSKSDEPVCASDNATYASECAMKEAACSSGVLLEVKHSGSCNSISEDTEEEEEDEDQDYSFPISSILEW

Take `CCOC(=O)[C@H](Cc1ccccc1)NC(=O)CCC1CC(OC(=O)NCc2ccc3c(c2)OCO3)CC2(CCCC(COC(=O)NCCc3ccccc3OC)O2)O1` (stereo not given in full): the composite z-score in [1] came to 0.969; in assay [2] it was 1.2; in assay [3], 0.492; in assay [4] it was 1; in assay [5], 1.07; in assay [6], 1.32. The composite z-score in the assay with Lefty1 is 1.36; in assay [8], 0.63; in [10], 0.296; in assay [15], 1.19; in [16], -0.0937; with Torsin-1A (Homo sapiens) [17], 0.479. The composite z-score with Torsin-1A (Homo sapiens) [18] is 0.252; in assay [19], 0.995. Further, the z-score in [7] is -0.654; in assay [9], 0.274 (inactive); in [11], -0.415 (inactive); in [12], 0.8 (inactive); in assay [13], 17.2 (active); in assay [14], 0.109 (inactive).

Turning to `C[C@@H](c1ccccc1)N1C(=O)[C@H]2[C@H]3[C@H](O)[C@H](O)CC(=NOCc4ccccc4)[C@H]3CC[C@H]2C1=O`, the composite z-score was 1.2 in assay [1]; 1.17 in assay [2]; 0.0785 in [3]; 0.823 in [4]; 0.287 in assay [5]; 0.181 in assay [6]. Moreover, the composite z-score in the assay on Lefty1 is 0.295; in assay [8], 0.0559; in assay [10] it was -0.0159; in [15], 0.587; in [16], -0.183; in the assay with Torsin-1A (Homo sapiens) [17], -0.0911. The composite z-score in the assay with Torsin-1A (Homo sapiens) [18] was 0.651; in assay [19], 0.378. Also, the z-score in [7] is 1.06; in assay [9], 0.0057 (inactive); in [11], -0.416 (inactive); in [12], 0.576 (inactive); in [13], 0.0687 (inactive); in assay [14], 0.0517 (inactive).

In the case of `O=C1[C@H]2[C@H]3[C@H](O)[C@H](O)CC(=NOC[C@@H](O)COCc4ccco4)[C@@H]3CC[C@H]2C(=O)N1C[C@@H]1CCCO1`, the composite z-score is 0.142 in [1]; -0.12 in [2]; -0.288 in assay [3]; -0.652 in assay [4]; 0.907 in assay [5]; 1.34 in [6]. Also, the composite z-score in the assay with Lefty1 is 1.17; in assay [8], -0.559; in assay [10], 0.149; in assay [15] it was -0.0625; in assay [16], -0.263; with Torsin-1A (Homo sapiens) [17] it was 3.22. Also, the composite z-score with Torsin-1A (Homo sapiens) [18] was found to be 3.3; in [19], 1.59. The z-score in [7] was -0.00687; in assay [9], 0.31 (inactive); in assay [11], 0.0304 (inactive); in [12] it was 0.835 (inactive); in [13] it was -0.207 (inactive); in assay [14], -0.0793 (inactive).

As to `CO[C@@H]1COC(=O)CC=C[C@@H](C)[C@@H]2C=C[C@H](O)[C@@H](COC(=O)CC=C[C@H]1C)O2`, the composite z-score was -0.143 in [1]; -1.07 in assay [2]; -0.649 in assay [3]; -0.616 in assay [4]; 1.45 in assay [5]; 1.3 in [6]. Moreover, the composite z-score with Lefty1 is 1.66; in [8], -0.448; in assay [10], -0.186; in [15], -0.0274; in [16], -0.255; in the assay with Torsin-1A (Homo sapiens) [17] it was 2.58. The results for the composite z-score (with Torsin-1A (Homo sapiens) [18]; in assay [19]) were 1.72 and 2.13, respectively. Moreover, the z-score in [7] was 1.81; in [9] it was -1.35 (inactive); in [11] it was -0.256 (inactive); in assay [12], 0.177 (inactive); in assay [13], 0.877 (inactive); in [14], -0.0355 (inactive).

Turning to `CO[C@H]1COC(=O)[C@@H]2CCCN2C(=O)CC=C[C@@H](C)[C@H](OC)COC(=O)[C@@H](OCc2ccccc2)C=C[C@@H]1C`, the composite z-score was -0.228 in [1]; -1.15 in assay [2]; 0.0122 in [3]; -0.557 in [4]; 1.27 in assay [5]; 1.02 in [6]. Moreover, the composite z-score in the assay on Lefty1 is 1.5; in [8], -0.83; in assay [10], -0.0628; in assay [15] it was -0.0601; in [16] it was -0.407; in the assay with Torsin-1A (Homo sapiens) [17], 1.32. In addition, the composite z-score amounted to 0.855 in the assay with Torsin-1A (Homo sapiens) [18] and 1.89 in assay [19]. The z-score in assay [7] was 0.0486; in assay [9], 0.168 (inactive); in [11], -3.36 (inactive); in [12], -0.576 (inactive); in [13], 1.15 (inactive); in assay [14], -0.166 (inactive).

Source of the values: PubChem BioAssay.
